The supplement of paper PMC13380429

Columns and labels:
[1] = system: Vero E6 infected with SARS-CoV-2; assay: morphology score (similarity to uninfected cells); higher = more like uninfected cells; conditions: 24 h
[2] = system: Vero E6 infected with SARS-CoV-2; assay: SARS-CoV-2 infection rate relative to infected DMSO; higher = more infection, active = 60 or less; conditions: 24 h

In the case of `CC[n+]1c(-c2ccccc2)c2cc(N)ccc2c2ccc(N)cc21` [homidium] (10 µM), the morphology score [1] is reported as 0.276 and the SARS-CoV-2 infection rate [2] is reported as 99.5% (inactive).

In the case of `CCOC(=O)c1cncn1[C@H](C)c1ccccc1` [etomidate] (10 µM), the morphology score [1] is reported as -0.0479 and the SARS-CoV-2 infection rate [2] is reported as 110% (inactive).

`COc1cc(C(=O)OCCCN2CCCN(CCCOC(=O)c3cc(OC)c(OC)c(OC)c3)CC2)cc(OC)c1OC` [dilazep] (0.833333 µM) was tested, and the morphology score [1] was -0.00497 and the SARS-CoV-2 infection rate [2] was 106% (inactive).

With `COc1ccc2[nH]c([S+]([O-])Cc3ncc(C)c(OC)c3C)nc2n1` (stereo not drawn) [tenatoprazole] (10 µM) the morphology score [1] was 0.162 and the SARS-CoV-2 infection rate [2] was 105% (inactive).

For `CCN1CCN(c2ccc(C(C)(C)NC(=O)c3cc4[nH]c5ccccc5c(=O)c4cc3F)cn2)CC1` (10 µM), the morphology score [1] was 0.572 and the SARS-CoV-2 infection rate [2] was 55% (active).

`N[C@@H](CCC(=O)N[C@@H](CS)C(=O)NCC(=O)O)C(=O)O` [glutathione] (10 µM) was tested, and the morphology score [1] was -0.0349 and the SARS-CoV-2 infection rate [2] was 108% (inactive).

For `CC(C)[C@@H](C)/C=C/[C@@H](C)[C@H]1CC[C@H]2C3=CC=C4C[C@@H](O)CC[C@]4(C)[C@H]3CC[C@]12C` [ergosterol] (10 µM), the morphology score [1] was 0.0665 and the SARS-CoV-2 infection rate [2] was 104% (inactive).

For `CCOC1O[C@H]([C@@H](COCc2ccccc2)OCc2ccccc2)[C@H](OCc2ccccc2)[C@H]1O` (stereo partly drawn) [tribenoside] (10 µM), the morphology score [1] was -0.0493 and the SARS-CoV-2 infection rate [2] was 102% (inactive).

In the case of `NC(=O)C1=CN([C@@H]2O[C@H](COP(=O)(O)OP(=O)(O)OC[C@H]3O[C@@H](n4cnc5c(N)ncnc54)[C@H](O)[C@@H]3O)[C@@H](O)[C@H]2O)C=CC1` [coenzyme-I] (10 µM), the morphology score [1] is reported as 0.00507 and the SARS-CoV-2 infection rate [2] is reported as 103% (inactive).

In the case of `CCC(=O)O[C@@H]1CC(=O)O[C@H](C)C/C=C/C=C/[C@H](O)[C@H](C)C[C@H](CC=O)[C@H](O[C@@H]2O[C@H](C)[C@@H](O[C@H]3C[C@@](C)(O)[C@@H](OC(=O)CC)[C@H](C)O3)[C@H](N(C)C)[C@H]2O)[C@H]1OC` [midecamycin] (10 µM), the morphology score [1] is reported as 0.2 and the SARS-CoV-2 infection rate [2] is reported as 102% (inactive).

With `Oc1ccc(O)cc1` [hydroquinone] (10 µM) the morphology score [1] was 0.00582 and the SARS-CoV-2 infection rate [2] was 108% (inactive).

For `COc1ccc2[nH]c(-c3ccccc3)c(CCNC(C)=O)c2c1` [2-phenylmelatonin] (10 µM), the morphology score [1] was 0.062 and the SARS-CoV-2 infection rate [2] was 107% (inactive).

For `O=C1C2CC=CCC2C(=O)N1SC(Cl)(Cl)Cl` (stereo not drawn) [captan] (10 µM), the morphology score [1] was 0.232 and the SARS-CoV-2 infection rate [2] was 93% (inactive).

In the case of `CC(=O)OCC(=O)[C@@]1(O)[C@@H](C)C[C@H]2[C@@H]3CCC4=CC(=O)C=C[C@]4(C)[C@@]3(F)[C@@H](O)C[C@@]21C` [betamethasone-acetate] (10 µM), the morphology score [1] is reported as -0.021 and the SARS-CoV-2 infection rate [2] is reported as 114% (inactive).

In the case of `CCc1cc2cc(OC)c(OC)cc2c(Cc2ccccc2)n1` [moxaverine] (10 µM), the morphology score [1] is reported as 0.495 and the SARS-CoV-2 infection rate [2] is reported as 86% (inactive).

In the case of `CS(=O)(=O)CCNCc1ccc(-c2ccc3ncnc(Nc4ccc(OCc5cccc(F)c5)c(Cl)c4)c3c2)o1` [lapatinib] (10 µM), the morphology score [1] is reported as -0.279 and the SARS-CoV-2 infection rate [2] is reported as 111% (inactive).

For `CC(=O)O[C@H]1C[C@@]2(C)[C@@H](C[C@@H](O)[C@H]3[C@@]4(C)CC[C@@H](O)[C@@H](C)[C@@H]4CC[C@@]32C)/C1=C(\CCC=C(C)C)C(=O)O` [fusidic-acid] (10 µM), the morphology score [1] was 0.063 and the SARS-CoV-2 infection rate [2] was 98% (inactive).

With `O=C(c1ccc(C(=O)N2CCC(N3CCCC3)CC2)c(Nc2ccccc2)c1)N1CCC(N2CCCC2)CC1` (10 µM) the morphology score [1] was -0.0106 and the SARS-CoV-2 infection rate [2] was 114% (inactive).

In the case of `O=C(O)C1=CO[C@@H](O[C@@H]2O[C@H](CO)[C@@H](O)[C@H](O)[C@H]2O)[C@@H]2C(CO)=CC[C@H]12` [Geniposidic acid] (10 µM), the morphology score [1] is reported as -0.163 and the SARS-CoV-2 infection rate [2] is reported as 114% (inactive).

`CCn1cc(C(=O)O)c(=O)c2cc(F)c(N3CCN(C)CC3)cc21` [pefloxacin] (10 µM) was tested, and the morphology score [1] was 0.158 and the SARS-CoV-2 infection rate [2] was 91.5% (inactive).

In the case of `N[C@H](C(=O)O)c1ccc(O)cc1` [oxfenicine] (10 µM), the morphology score [1] is reported as 0.246 and the SARS-CoV-2 infection rate [2] is reported as 103% (inactive).

For `COc1c2occc2c(OC)c2c(=O)cc(C)oc12` [khellin] (10 µM), the morphology score [1] was -0.102 and the SARS-CoV-2 infection rate [2] was 109% (inactive).

With `N.N.O=C([O-])C[O-].[Pt+2]` [nedaplatin] (10 µM) the morphology score [1] was 0.0896 and the SARS-CoV-2 infection rate [2] was 102% (inactive).

For `CC[C@H](CO)Nc1nc(Nc2cccc(-c3ccccn3)c2)c2ncn(C(C)C)c2n1` (10 µM), the morphology score [1] was -0.214 and the SARS-CoV-2 infection rate [2] was 116% (inactive).
